Sampled rows, rich in hits. Any-hit rate of the full collection: about 3.8%.
VDR inh = vitamin D3 receptor (human) inhibition. P11473. VDR-SRC2-3 peptide fluorescence polarization, 2 h. Potency, µM, for the others: max response, negative = inhibition, hits mostly inhibitors. 400,000 tested, 0.93% active. AID 504847
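After 23 nl compound addition and a short centrifugation, plates sat for 2 hours at ambient temperature; polarization of fluorescence then indicated loss of VDR binding to peptide SRC2-3.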
TrxR1 substrate = rat thioredoxin reductase 1 substrate activity | Potency, µM (titrated, usually from 114 µM), for the others: top-dose activity change, negative = substrate turnover | O89049 | purified TrxR1 substrate turnover, NADPH consumption readout | AID 588456 | 390,000 tested, 0.01% active; further: nearly all actives have a fitted effect of over 50% in size
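Rat TrxR1, dispensed at 90 nM, was prereduced with 400 uM NADPH (final) for 5 min at ~22 deg C, then incubated with compound 15 min before 400 uM selenite. A first-read NADPH fluorescence drop versus no-compound background flagged substrates.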
Sfp PPTase inh = blocks B. subtilis Sfp PPTase activity; 310,000 tested, 3.5% active; Potency, µM, inactives show largest response in the series, negative = inhibition, actives largely listed as inhibitors; Q9F4F7; Biochemical Sfp PPTase activity, qHTS; AID 1490;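 further: the enzyme is Sfp with the accession as filed and its product quenches rhodamine fluorescence; 0% = enzyme reaction without inhibitor and -100% = no enzyme wells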
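With Hepes-Na pH 7.6 buffer containing 10 mM MgCl2, Sfp (15 nM) modified BHQ-2-YbbR (12.5 uM) using rhodamine-CoA (5 uM). Two reads 30 minutes apart at 525/598 nm yielded each well's rate.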
rTrxR1 inhibitor = blocks rat thioredoxin reductase 1 | AID 588453 | 390,000 tested, 1% active | O89049 | recombinant rTrxR1, NADPH fluorescence consumption, selenite substrate | Potency, µM (top dose mostly 114 µM), for inactives: top-dose activity change, negative = inhibition, most hits filed as inhibitors; further: nearly all actives have a fitted effect of over 65% in size
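Rat TrxR1 (90 nM in the dispensed reagent) was pre-reduced with 400 uM NADPH for 5 min at room temperature, then incubated with compound for 15 min. After 400 uM selenite was added, NADPH fluorescence (Ex 340/Em 450 nm) was followed for 8 min.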
KAT2A inh = blocks human GCN5L2 histone acetyltransferase; Potency, µM (series often up to 58.9 µM), inactives show at the highest dose activity change, negative = inhibition, usual class: inhibitors; 390,000 tested, 0.21% active; GCN5L2 HAT assay, ThioGlo1 CoA-SH fluorescence
Target sequence (Q92830 whole entry, looked up): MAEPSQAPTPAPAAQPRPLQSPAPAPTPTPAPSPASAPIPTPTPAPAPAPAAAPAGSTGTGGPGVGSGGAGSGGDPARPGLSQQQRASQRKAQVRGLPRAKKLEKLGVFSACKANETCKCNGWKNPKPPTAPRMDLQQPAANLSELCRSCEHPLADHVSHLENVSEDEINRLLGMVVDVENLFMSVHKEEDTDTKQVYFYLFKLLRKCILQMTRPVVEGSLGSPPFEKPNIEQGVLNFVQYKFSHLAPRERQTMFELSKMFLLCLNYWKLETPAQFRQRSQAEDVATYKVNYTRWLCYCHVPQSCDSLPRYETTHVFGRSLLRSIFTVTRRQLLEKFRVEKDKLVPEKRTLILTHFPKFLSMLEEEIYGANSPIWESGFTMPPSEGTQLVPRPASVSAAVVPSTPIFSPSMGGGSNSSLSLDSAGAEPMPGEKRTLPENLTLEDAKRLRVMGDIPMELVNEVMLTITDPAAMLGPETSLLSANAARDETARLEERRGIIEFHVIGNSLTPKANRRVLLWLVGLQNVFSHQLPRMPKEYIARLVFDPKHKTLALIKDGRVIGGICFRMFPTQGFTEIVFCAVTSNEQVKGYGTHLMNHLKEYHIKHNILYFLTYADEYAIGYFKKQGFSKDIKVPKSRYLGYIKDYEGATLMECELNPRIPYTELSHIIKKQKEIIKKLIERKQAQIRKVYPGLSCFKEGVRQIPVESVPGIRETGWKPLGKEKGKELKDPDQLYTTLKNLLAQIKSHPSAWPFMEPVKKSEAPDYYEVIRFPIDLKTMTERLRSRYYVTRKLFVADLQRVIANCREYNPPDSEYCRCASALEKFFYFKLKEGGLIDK
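qHTS, 1536-well. 20nM enzyme, pH 7.5 HEPES/EDTA/Tween-20 buffer; 15 min compound preinc., RT. Start: 75uM H3(1-25), 70uM AcCoA, 50uM ThioGlo1. Read Ex340/Em540 at t=0 (autofluorescence flag) and t=20 min.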
GLS inh = inhibitors of human glutaminase (GLS). O94925. GLS enzymatic activity, qHTS titration. Potency, µM (series often up to 45.5 µM), without a hit: at the top dose activity change, negative = inhibition, hits mostly inhibitors. 410,000 tested, 0.21% active. AID 624170
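Read-out is an Amplex red fluorescence increase coupled through glutamate oxidase and HRP, measured before and after 30 min room-temperature incubation. hKGA is in 45 mM KH2PO4 (pH 8.2) with 0.02% Tween-20; glutamine added as 1mM solution.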
* marks the source's active call; other numbers are inactive results; ? = inconclusive; / = no result shown; ! = repeats disagree; [ ] = remark or other dose. The call rests on the fitted dose curve; in most records, active means well fitted curve in the direction sought with a large enough effect; inconclusive means small, poorly fitted or top-dose-only effect, or another doubt; inactive means no such curve, though single readings can be large; an effect the other way counts as inactive or inconclusive. Unless noted, on the % scale 0 is the no-effect control and ±100 the full control effect; potency means the concentration at half of the fitted maximal effect.

SMILES | VDR inh | TrxR1 substrate | Sfp PPTase inh | rTrxR1 inhibitor | KAT2A inh | GLS inh
O=C(Cc1ccccc1)Nc1cccc(N2C(=O)C=CC2=O)c1 | ? | 0% | -86% | 3.5µM* | ? | 40%
C/C(=N\Nc1nccnc1Cl)c1ccc(Br)cc1 | -1% | -4% | 8% | 4% | ? | 3%
CCCCn1c(-c2csc(CCC)c2)n[nH]c1=S | -5% | -4% | ? | -2% | 4% | -25%
COc1cc(-c2csc(C)n2)ccc1O | 2% | -5% | 10% | -13% | -2% | 44%
Cc1ccc(NCCC(=O)c2cccs2)cc1Cl | -11% | -4% | 4% | ? | 3% | -8%
COc1ccc(C(=O)N2CCC(C(=O)Nc3ccc(OC)c(OC)c3)CC2)cc1 | 28% | -13% | 89µM* | -13% | 2% | 12%
CC(=O)Nc1cc(C(=O)N2CCCC2)ccc1Sc1ccc(C)cc1 | -1% | 3%[57.1 µM] | ? | 19%[57.1 µM] | -7%[0.501 µM] | -2%
COc1ccc(N2CCN(C(=O)c3ccc(N(C)S(=O)(=O)c4ccc(OC)cc4)cc3)CC2)cc1 | 89µM* | 3%[57.1 µM] | -3% | 7%[57.1 µM] | 0% | -19%
Cc1noc(C)c1NC(=O)Nc1ccc2c(c1)C(=O)N([C@H](C)CO)C[C@H](C)[C@H](CN(C)C(=O)NC1CCCCC1)OCCCC[C@@H](C)O2 | / | / | / | / | / | 0%
O=C(Nc1ccc2ccccc2c1)c1ccc(Cl)cc1Cl | -11% | -1%[57.1 µM] | 8% | -1%[57.1 µM] | -16% | -2%
O=C(COC(=O)c1cc(-c2cccs2)nc2ccccc12)NCc1ccco1 | -12% | 79% | 22µM* | ? | -18% | -17%
COc1ccc(C(=O)CCN2CCc3cc(OC)c(OC)cc3C2)cc1 | ? | -5%[57.1 µM] | -10% | 0.89µM* | -1% | -1%
CCOC(=O)c1c(C)c(C(=O)NCc2cccnc2)c(C)n1C | -1% | 8% | 10% | 9% | 33% | -2%
CCOc1c(Cl)cc(CNCc2ccncc2)cc1OC | 11% | 8% | 21% | 16% | -7% | -9%
O=C(CSc1nc2cc(Cl)ccc2s1)NC(=O)NCc1ccco1 | 8% | 7% | 89µM* | ? | -4% | -3%
CC(C)(C)CNC(=O)C1(C)CCN1C(=O)Cc1ccc(C(C)(C)C)cc1 (stereo not drawn) | / | / | / | / | / | 6%
COc1ccc(-c2noc(CN3CCCCC3)n2)cc1OC | -3% | -5% | 23% | 8% | 1% | 1%
C=CCn1c(COc2cccc(C)c2)nnc1SCC(=O)NC(=O)NCc1ccco1 | -7% | 12%[57.1 µM] | 25µM* | -22%[57.1 µM] | -25% | -8%
Cc1cc([N+](=O)[O-])nn1CCCC(=O)Nc1sc2c(c1C(N)=O)CCCC2 | 32µM* | 8%[57.1 µM] | 18% | -8%[57.1 µM] | -10% | -14%
CCn1cc(/C=C/C(=O)Nc2ccc(C)cc2Br)cn1 | 0% | 3%[57.1 µM] | -4% | 3%[57.1 µM] | 2% | 2%
Cc1nc2ccccc2n1CCc1ccccc1 | 1% | 7%[57.1 µM] | 13% | 21%[57.1 µM] | -5% | 7%
Cc1ccc(C(=O)COC(=O)C2C3C=CC(C3)C2C(=O)OCC(=O)c2ccc(C)c(C)c2)cc1C (stereo not drawn) | 3% | -9% | 12% | -1% | 0.79µM* | 4%
CC(C)C(=O)NC(=S)Nc1ccccc1N1CCN(C(=O)c2ccccc2)CC1 | 1% | -5% | 14% | -19% | -3% | 4%
Cc1ccc(N2CC(C(=O)Nc3nc4ccc(S(C)(=O)=O)cc4s3)CC2=O)cc1 (stereo not drawn) | 7% | -8% | 45µM* | -6% | -6% | 10%
Cc1ccc(Nc2nc3c(s2)CCC3)c(C)c1 | -1% | 3% | ? | -9% | 1% | 8%
